# Measurements: ChEMBL document CHEMBL3988442, “University of Dundee, Small-Polar-MMV Screening Library” (2021)
# What was measured:
# [1] = biological target: T1, Aspartate--tRNA(Asp/Asn) ligase (Mycobacterium tuberculosis (strain ATCC 25618 / H37Rv)) (UniProt P9WFW3); assay: Assay for Asp RNA synthetase-1 from Mycobacterium tuberculosis; format: functional; parameters: scale not given: direction of the effect not stated beside the values; conditions: 30 µM; further: in the data most compounds retested in dose-response had high values
# T1 sequence (whole entry): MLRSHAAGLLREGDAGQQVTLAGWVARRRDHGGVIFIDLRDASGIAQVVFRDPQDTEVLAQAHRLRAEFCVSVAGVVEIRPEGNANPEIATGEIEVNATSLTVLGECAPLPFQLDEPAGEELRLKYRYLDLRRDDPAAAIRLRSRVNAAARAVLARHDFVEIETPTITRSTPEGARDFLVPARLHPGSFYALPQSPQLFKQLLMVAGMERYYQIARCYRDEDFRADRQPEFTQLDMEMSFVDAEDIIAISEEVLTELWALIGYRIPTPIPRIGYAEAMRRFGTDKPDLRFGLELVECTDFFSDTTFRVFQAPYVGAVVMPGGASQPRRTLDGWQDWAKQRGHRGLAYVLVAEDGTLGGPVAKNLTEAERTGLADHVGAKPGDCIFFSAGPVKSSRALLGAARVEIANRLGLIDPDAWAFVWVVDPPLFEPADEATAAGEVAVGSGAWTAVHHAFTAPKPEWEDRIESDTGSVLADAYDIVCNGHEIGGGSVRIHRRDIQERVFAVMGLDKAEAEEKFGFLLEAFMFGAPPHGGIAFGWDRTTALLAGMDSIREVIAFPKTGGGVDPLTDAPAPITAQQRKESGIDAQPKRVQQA
# [2] = biological target: Shiga toxin 2 (Escherichia coli O157:H7) (UniProt P09385+P09386); assay: E. coli 0.157:H7 Shiga Toxin SOP - stx2 screening assay; format: functional; parameters: scale not given: direction of the effect not stated beside the values; conditions: 30 µM
SMILES,Percent Effect [1] [%],Percent Effect [2] [%]
Cn1cc(C2CCCN2C(=O)CCCOc2ccc(F)cc2F)cn1 (stereo unspecified),-2.66,13.7
Cc1ccn(-c2ccc(C(=O)N3CCCC(n4ccnc4)C3)cc2)n1 (stereo unspecified),3.8,-14.7
O=C1[C@H]2CC[C@H](CN(C3CSCCSC3)C2)N1Cc1cscn1,2.92,-34.4
